Source: PubChem BioAssay AID1159580 (chemical genetic matrix, 2015)
Out of some 5,500 compounds screened, about 2,000 (36%) were called active. Inconclusive results (about 18%) are left out. Cut-off read from the data, not from the text of the source: active = normalized growth mostly below about 0.91 (no sharp cut-off); inconclusive = no clear call, values can overlap the other calls; inactive = mostly above about 0.92. The list shows a part of the results.

Assay: chemical genetic growth profiling, strain panel (AID 1159580);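 note: tested at 20 µM; growth read once vehicle control cultures reached saturation at 30 °C; 1 = growth at the plate median or of vehicle wells; lower values mean less growth of the strain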
Settings: growth OD

Measured: normalized growth

CC(=O)Nc1ccccc1
inactive: S. cerevisiae deletion strains, locus YJR066W, strain TOR1, stronger effect = lower value 0.911 | S. cerevisiae deletion strains, locus YJR075W, strain HOC1, stronger effect = lower value 0.99 | S. cerevisiae deletion strains, locus YKL009W, strain mrt4, stronger effect = lower value 0.97 | S. cerevisiae deletion strains, locus YKL068W, stronger effect = lower value 0.99 | S. cerevisiae deletion strains, locus YKL085W, strain MDH1 (second series), stronger effect = lower value 0.977 | S. cerevisiae deletion strains, locus YKL085W, strain MDH1, stronger effect = lower value 0.977 | S. cerevisiae deletion strains, locus YKL160W, strain elf1, stronger effect = lower value 0.985 | S. cerevisiae deletion strains, locus YKL190W, strain CNB1, stronger effect = lower value 0.973 | S. cerevisiae deletion strains, locus YKR001C, strain vps1, stronger effect = lower value 0.98 | S. cerevisiae deletion strains, locus YKR026C, strain gcn3, stronger effect = lower value 0.927 | S. cerevisiae deletion strains, locus YKR091W, strain srl3, stronger effect = lower value 0.95 | S. cerevisiae deletion strains, locus YLL001W, strain dnm1, stronger effect = lower value 0.979 | S. cerevisiae deletion strains, locus YLL026W, stronger effect = lower value 0.972 | S. cerevisiae deletion strains, locus YLL041C, strain sdh2, stronger effect = lower value 0.985 | S. cerevisiae deletion strains, locus YLR027C, strain aat2, stronger effect = lower value 0.961 | S. cerevisiae deletion strains, locus YLR039C, strain RIC1, stronger effect = lower value 0.966 | S. cerevisiae deletion strains, locus YLR058C, strain SHM2, stronger effect = lower value 0.972 | S. cerevisiae deletion strains, locus YLR102C, strain apc9, stronger effect = lower value 0.983 | S. cerevisiae deletion strains, locus YLR113W, strain HOG1, stronger effect = lower value 0.959 | S. cerevisiae deletion strains, locus YLR221C, strain rsa3, stronger effect = lower value 0.967 | S. cerevisiae deletion strains, locus YLR258W, strain gsy2, stronger effect = lower value 0.98 | S. cerevisiae deletion strains, locus YLR262C, strain YPT6 (second series), stronger effect = lower value 0.976 | S. cerevisiae deletion strains, locus YLR262C, strain YPT6, stronger effect = lower value 0.941 | S. cerevisiae deletion strains, locus YLR268W, strain sec22, stronger effect = lower value 0.99 | S. cerevisiae deletion strains, locus YLR320W, strain mms22, stronger effect = lower value 0.964 | S. cerevisiae deletion strains, locus YLR330W, strain CHS5, stronger effect = lower value 0.996 | S. cerevisiae deletion strains, locus YLR342W, strain FKS1 (second series), stronger effect = lower value 1.07 | S. cerevisiae deletion strains, locus YLR342W, strain FKS1, stronger effect = lower value 0.954 | S. cerevisiae deletion strains, locus YLR357W, strain rsc2, stronger effect = lower value 0.967 | S. cerevisiae deletion strains, locus YLR370C, strain arc18, stronger effect = lower value 0.97 | S. cerevisiae deletion strains, locus YLR371W, strain rom2, stronger effect = lower value 0.999 | S. cerevisiae deletion strains, locus YLR384C, strain iki3, stronger effect = lower value 0.986 | S. cerevisiae deletion strains, locus YLR418C, strain cdc73, stronger effect = lower value 1 | S. cerevisiae deletion strains, locus YML016C, strain PPZ1, stronger effect = lower value 0.993 | S. cerevisiae deletion strains, locus YML032C, strain rad52, stronger effect = lower value 0.992 | S. cerevisiae deletion strains, locus YML120C, strain ndi1, stronger effect = lower value 0.967 | S. cerevisiae deletion strains, locus YML124C, strain tub3, stronger effect = lower value 0.982 | S. cerevisiae deletion strains, locus YMR058W, strain fet3, stronger effect = lower value 0.976 | S. cerevisiae deletion strains, locus YMR078C, strain ctf18, stronger effect = lower value 0.982 | S. cerevisiae deletion strains, locus YMR125W, strain sto1, stronger effect = lower value 0.944 | S. cerevisiae deletion strains, locus YMR129W, stronger effect = lower value 0.984 | S. cerevisiae deletion strains, locus YMR205C, strain PFK2, stronger effect = lower value 0.969 | S. cerevisiae deletion strains, locus YMR223W, strain ubp8, stronger effect = lower value 0.985 | S. cerevisiae deletion strains, locus YMR231W, strain pep5, stronger effect = lower value 0.986 | S. cerevisiae deletion strains, locus YMR263W, strain SAP30, stronger effect = lower value 0.981 | S. cerevisiae deletion strains, locus YMR307W, strain GAS1, stronger effect = lower value 1.07 | S. cerevisiae deletion strains, locus YNL067W, strain RPL9B, stronger effect = lower value 0.964 | S. cerevisiae deletion strains, locus YNL071W, strain lat1, stronger effect = lower value 0.976 | S. cerevisiae deletion strains, locus YNL183C, strain NPR1, stronger effect = lower value 0.915 | S. cerevisiae deletion strains, locus YNL209W, strain ssb2, stronger effect = lower value 0.975 | S. cerevisiae deletion strains, locus YNL233W, strain BNI4, stronger effect = lower value 0.978 | S. cerevisiae deletion strains, locus YNL248C, strain rpa49, stronger effect = lower value 0.969 | S. cerevisiae deletion strains, locus YNL250W, strain rad50, stronger effect = lower value 0.97 | S. cerevisiae deletion strains, locus YNL271C, strain bni1, stronger effect = lower value 0.995 | S. cerevisiae deletion strains, locus YNL298W, strain CLA4, stronger effect = lower value 0.986 | S. cerevisiae deletion strains, locus YNL307C, strain MCK1, stronger effect = lower value 0.987 | S. cerevisiae deletion strains, locus YNL322C, strain KRE1 (second series), stronger effect = lower value 0.942 | S. cerevisiae deletion strains, locus YNR049C, strain mso1, stronger effect = lower value 0.952 | S. cerevisiae deletion strains, locus YNR052C, strain pop2, stronger effect = lower value 0.996 | S. cerevisiae deletion strains, locus YOL006C, strain TOP1, stronger effect = lower value 0.928 | S. cerevisiae deletion strains, locus YOL012C, strain htz1 0.771 | S. cerevisiae deletion strains, locus YOL147C, strain pex11, stronger effect = lower value 0.982 | S. cerevisiae deletion strains, locus YOR001W, strain rrp6, stronger effect = lower value 0.979 | S. cerevisiae deletion strains, locus YOR061W, strain CKA2, stronger effect = lower value 0.959 | S. cerevisiae deletion strains, locus YOR069W, strain VPS5, stronger effect = lower value 0.994 | S. cerevisiae deletion strains, locus YOR070C, strain gyp1, stronger effect = lower value 0.972 | S. cerevisiae deletion strains, locus YOR080W, strain dia2, stronger effect = lower value 0.961 | S. cerevisiae deletion strains, locus YOR083W, strain WHI5, stronger effect = lower value 0.965 | S. cerevisiae deletion strains, locus YOR106W, strain vam3, stronger effect = lower value 0.956 | S. cerevisiae deletion strains, locus YOR136W, strain idh2, stronger effect = lower value 0.988 | S. cerevisiae deletion strains, locus YOR144C, strain elg1, stronger effect = lower value 0.987 | S. cerevisiae deletion strains, locus YOR184W, strain ser1, stronger effect = lower value 0.981 | S. cerevisiae deletion strains, locus YOR231W, strain MKK1, stronger effect = lower value 0.968 | S. cerevisiae deletion strains, locus YOR265W, strain rbl2, stronger effect = lower value 0.973 | S. cerevisiae deletion strains, locus YOR270C, strain vph1, stronger effect = lower value 0.927 | S. cerevisiae deletion strains, locus YOR290C, strain snf2, stronger effect = lower value 0.971 | S. cerevisiae deletion strains, locus YOR316C, strain cot1, stronger effect = lower value 0.978 | S. cerevisiae deletion strains, locus YPL051W, strain arl3, stronger effect = lower value 0.982 | S. cerevisiae deletion strains, locus YPL055C, strain LGE1, stronger effect = lower value 0.906 | S. cerevisiae deletion strains, locus YPL078C, strain atp4, stronger effect = lower value 0.971 | S. cerevisiae deletion strains, locus YPL106C, strain sse1, stronger effect = lower value 0.961 | S. cerevisiae deletion strains, locus YPL240C, strain hsp82, stronger effect = lower value 0.994 | S. cerevisiae deletion strains, locus YPL256C, strain CLN2, stronger effect = lower value 0.953 | S. cerevisiae deletion strains, locus YPR119W, strain clb2, stronger effect = lower value 0.986 | S. cerevisiae deletion strains, locus YPR141C, strain kar3, stronger effect = lower value 0.989 | S. cerevisiae deletion strains, locus YPR163C, strain tif3, stronger effect = lower value 0.996 | S. cerevisiae deletion strains, locus YPR167C, strain met16, stronger effect = lower value 0.994 | S. cerevisiae deletion strains, strain wtn01, stronger effect = lower value 1 | S. cerevisiae strains, strain wild type, stronger effect = lower value 0.982
